From PubChem BioAssay
SENP6 block: SENP6 protease inhibition. 1.8% of 330,000 active. Q9GZR1. inhibition, % at 10 µM. Recombinant SENP6 catalytic domain, aminoluciferin luminescence. AID 2599;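 active = inhibition above about 50% at the single tested dose, limit read from the data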
PPC-1+TRAIL kill: compounds killing PPC-1 cancer cells with TRAIL present (potentiator screen, no TRAIL-free arm); PPC-1 cells + TRAIL, ATPLite viability luminescence; cell killing (% activity), % at 4 µM or 5 µM; 0.41% of 220,000 active;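 active = cell killing above 50% in the first pass at 4 µM, then a duplicate retest at 5 µM averaging 50% or more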
SENP8 block-1: SENP8 (human) protease inhibition. recombinant SENP8, Nedd8 substrate fluorescence. inhibition, % at 20 µM. 0.64% of 360,000 active; in the data active = inhibition mostly above about 40%, no sharp cut-off; inactive = mostly below about 27%
Target sequence (Q96LD8 whole entry, looked up): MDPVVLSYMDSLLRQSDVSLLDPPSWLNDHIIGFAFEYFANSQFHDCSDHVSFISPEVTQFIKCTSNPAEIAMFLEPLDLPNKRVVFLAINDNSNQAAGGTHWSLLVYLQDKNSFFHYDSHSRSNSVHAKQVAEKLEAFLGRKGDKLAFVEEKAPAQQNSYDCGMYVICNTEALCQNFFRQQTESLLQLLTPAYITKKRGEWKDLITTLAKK
SENP8 block-2: inhibitors of human SENP8 protease. purified SENP8, Z-RLRGG-aminoluciferin cleavage, luminescence. 1.2% of 330,000 active. inhibition, % at 10 µM; in the data active = inhibition above about 50%
C8 TRAIL sens: sensitizes caspase-8 expressing cells to TRAIL. NB7+C8 cells + TRAIL, ATPlite viability luminescence. AID 624354. 1% of 360,000 active. inhibition (viability loss, TRAIL sensitization), % at 10 µM;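 active = compounds causing at least 50% loss of cell viability in the single-dose screen, relative to plate controls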
SENP7 inh: SENP7 protease inhibition. Q9BQF6. recombinant SENP7, Z-RLRGG-aminoluciferin luminescence, 40 min. inhibition, % at 5 µM. 1.5% of 330,000 active. AID 434973;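 active = inhibition above about 50% at the single test dose, limit read from the data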
Target sequence (Q9BQF6 706-1050 limits assumed): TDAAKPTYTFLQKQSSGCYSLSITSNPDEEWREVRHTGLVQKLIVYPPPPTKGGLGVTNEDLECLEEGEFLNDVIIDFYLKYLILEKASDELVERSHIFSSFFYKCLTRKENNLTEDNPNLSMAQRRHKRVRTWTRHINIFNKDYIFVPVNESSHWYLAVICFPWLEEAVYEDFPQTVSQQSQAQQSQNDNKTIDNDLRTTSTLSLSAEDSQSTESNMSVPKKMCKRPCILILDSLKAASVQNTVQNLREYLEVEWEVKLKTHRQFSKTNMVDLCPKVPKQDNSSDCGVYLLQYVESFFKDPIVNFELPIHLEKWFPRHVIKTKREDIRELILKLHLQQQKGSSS
SENP8 confirm: human SENP8 inhibition, confirmed. shares compounds with SENP7 inh. Recombinant SENP8, Z-RLRGG-aminoluciferin luminescence, 60 min. inhibition, % at 12.5 µM. 40% of 6,200 active. AID 488912;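 active = mean inhibition across replicates above about 50%, limit read from the data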
SENP6 confirm: confirmation of human SENP6 protease inhibitors | shares compounds with SENP7 inh | recombinant SENP6, Z-RLRGG-aminoluciferin luminescence | inhibition, % at 12.5 µM | 58% of 6,200 active | AID 488915
SENP7 confirm: human SENP7 inhibition, confirmed. AID 488917. inhibition, % at 12.5 µM. 69% of 6,200 active. shares compounds with SENP7 inh. recombinant SENP7, Z-RLRGG-aminoluciferin luminescence, 40 min
Casp3 SENP sel: selectivity test for SENP inhibitors: human caspase-3 inhibition; inhibition, % at 12.5 µM; shares compounds with SENP7 inh; purified caspase-3, Z-DEVD-aminoluciferin luminescence, 60 min; 60% of 6,200 active; AID 488918;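 active = mean inhibition above about 50%, limit read from the data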
SENP luc ctr: counter-screen for SENP inhibitors: luminescence interference. 39% of 6,200 active. shares compounds with SENP7 inh. Pre-incubated SENP8/Z-RLRGG-aminoluciferin, luciferase luminescence interference. inhibition, % at 12.5 µM;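 active = mean inhibition above about 50% when retested at one dose, limit read from the data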
A number is an active result; n = inactive; x = not tested or not shown. This is a sample that favours compounds with a hit; in the whole collection about 3% have one here.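 Rule for the calls, unless noted: active = mean inhibition above about 50% in the one-dose retest (limit read from the data); inactive = the rest.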

SMILES | SENP6 block | PPC-1+TRAIL kill | SENP8 block-1 | SENP8 block-2 | C8 TRAIL sens | SENP7 inh | SENP8 confirm | SENP6 confirm | SENP7 confirm | Casp3 SENP sel | SENP luc ctr
CCC(=O)Nc1ccc(NC(=S)NC(=O)c2cc3ccccc3o2)cc1 | n | n | n | n | n | n | x | x | x | x | x
O=C(Nc1ccc(Cl)cc1Cl)c1ccc(Br)o1 | 69 | x | n | 55 | n | n | n | n | n | n | n
Cc1csc(NC(=O)c2ccoc2C)n1 | 90.0 | n | n | 75.1 | n | 88.9 | 81.5 | 81.5 | 95.7 | 92.9 | 81.8
Cc1ccccc1N=Nc1c(C)[nH]n(C(N)=S)c1=O | 82 | n | n | 60 | n | n | n | n | n | n | n
CSc1ncnc2c1ncn2CCCN(C)Cc1ccco1 | x | x | n | x | n | x | x | x | x | x | x
COc1ccc(/C=N/NC(=O)c2ccc[nH]2)cc1 | 79.5 | x | n | 76.9 | n | 87.7 | 74.6 | 74.0 | 94.6 | 92.1 | 84.2
O=C(NC1CCCCC1)C(c1ccncc1)N(C(=O)c1csnn1)c1ccc(F)cc1 (stereo unspecified) | n | x | n | n | n | n | x | x | x | x | x
COc1ccc(/C=C(\NC(=O)c2ccc(Cl)cc2)C(=O)NCC2CCCO2)cc1OC (stereo unspecified) | n | x | n | n | n | n | x | x | x | x | x
CN(CCNC(=O)c1c[nH]c2c1ccc1ccccc12)CCNC(=O)c1c[nH]c2c1ccc1ccccc12 | x | x | n | x | n | x | x | x | x | x | x
C=CCN(CC=C)C(=S)Nc1ccc2nsnc2c1 | 75 | n | n | n | n | n | n | n | n | n | n
CC(C)(C)Cc1c(-c2ccc(F)cc2)nc2ccc(Cl)cn12 | x | x | n | x | n | x | x | x | x | x | x
CCC1(c2ccccc2)NC(=O)N(CC(=O)Nc2ccc(S(=O)(=O)Nc3ncccn3)cc2)C1=O (stereo unspecified) | n | x | n | n | n | n | x | x | x | x | x
Fc1ccccc1-c1nc(-c2ccncc2)no1 | 85 | x | n | 77 | n | 84 | 82 | 84 | 98 | 90 | 72
O=C(Nc1cccc2nsnc12)c1cccnc1 | n | n | n | n | n | n | x | x | x | x | x
CCOc1ccc(CNc2nc3ccccc3n2C)cc1 | 84 | x | n | 56 | n | 69 | n | 59 | 88 | 86 | 72
N#Cc1ccsc1NC(=O)c1cccc([N+](=O)[O-])c1 | n | n | n | n | n | n | x | x | x | x | x
NC(=O)C1CCN(C(=O)CCC(=O)c2ccc(F)cc2)CC1 | n | x | n | n | n | n | x | x | x | x | x
O=C1c2ccccc2C(=O)N1CCOc1ccccc1 | 60 | x | n | n | n | n | n | n | 73 | 59 | 52
Nn1c(SCC(=O)Nc2ccccc2Br)nnc1-c1ccco1 | n | x | n | n | n | n | x | x | x | x | x
C=CCNC(=S)Nc1ccc2nsnc2c1 | 60 | n | n | n | n | n | n | n | n | n | n
Cc1c(C(=O)Nc2ccccn2)oc2ccccc12 | 64 | n | n | 57 | n | 76 | n | 55 | 79 | 56 | 56
Cc1c(C)c2ccc(OCC(=O)NCCN3CCOCC3)c(C)c2oc1=O | n | x | n | n | n | n | x | x | x | x | x
CC(C)c1ccc(N=Cc2c(O)c3ccccc3oc2=O)cc1 | 85.1 | x | n | 63.0 | n | 90.7 | 57.6 | 60.2 | 77.0 | n | n
CC1(CO)COC2(OC1)C(=O)Nc1ccccc12 (stereo unspecified) | n | x | n | n | n | n | x | x | x | x | x
CC(C)CSC1=NSC2=NC(=O)/C(=C\c3cccs3)C(=N)N12 | 68 | n | n | n | n | n | 51 | 53 | n | n | n
SMILES | SENP6 block | PPC-1+TRAIL kill | SENP8 block-1 | SENP8 block-2 | C8 TRAIL sens | SENP7 inh | SENP8 confirm | SENP6 confirm | SENP7 confirm | Casp3 SENP sel | SENP luc ctr
c1ccc(CN2CCOCC2)cc1 | n | n | n | n | n | 87 | n | n | n | n | n
Cc1cc(NC(=O)c2ccc(F)cc2)no1 | n | x | n | n | n | n | x | x | x | x | x
CCN1C(=O)c2cccc3c(NC(=O)C4CCCCC4)ccc1c23 | n | n | n | n | n | 72 | n | n | n | n | n
ON=C(CCc1ccccc1)CCc1ccccc1 | x | x | n | x | n | x | x | x | x | x | x
O=C(Nc1nnc(-c2ccco2)o1)c1ccc2ccccc2c1 | 71 | n | n | n | n | n | n | n | n | n | n
Cc1cc(OCC(=O)OCC(=O)N(C)C2CCS(=O)(=O)C2)ccc1Cl (stereo unspecified) | n | x | n | n | n | n | x | x | x | x | x
O=C(Nc1ccc(NC(=O)C2CC2)nc1)c1cccs1 | n | n | n | n | n | n | x | x | x | x | x
COC(=O)c1ccc(COC(=O)[C@@H]2CC(O)CN2S(=O)(=O)c2ccccc2[N+](=O)[O-])cc1 (stereo partly specified) | n | x | n | n | n | n | x | x | x | x | x
COc1ccc(NC(=O)c2sc(SC)nc2N)cc1 | n | n | n | n | n | 52 | n | n | 74 | 64 | 52
O=C(Cc1cccs1)Nc1ccccc1C(=O)O | 63 | n | n | n | n | n | 52 | 50 | 84 | 88 | 71
CCOc1ccc(C(=O)NNC(=O)c2cc(S(=O)(=O)N3CCOCC3)ccc2Cl)cc1 | n | x | n | n | n | n | x | x | x | x | x
C[C@H](CO)N1C[C@H](C)[C@@H](CN(C)S(=O)(=O)c2ccccc2)Oc2ccc(NC(=O)NC3CCCCC3)cc2C1=O | n | x | n | n | n | n | x | x | x | x | x
CSC1=NSC2=NC(=O)/C(=C/c3coc4ccccc4c3=O)C(=N)N12 | x | n | n | x | n | x | x | x | x | x | x
CCCCN(C(=O)COC(=O)C1(c2ccccc2)CC1)c1c(N)n(CCC)c(=O)[nH]c1=O | x | x | n | x | n | x | x | x | x | x | x
COc1ccc([N+](=O)[O-])cc1NC(=S)Nc1ccccc1 | n | n | n | n | n | n | x | x | x | x | x
COc1ccc(-c2ccc(N3C(c4ccsc4)=Cc4ccc(F)cc4C3c3c[nH]c4ccccc34)cc2)cc1 (stereo unspecified) | x | x | n | x | n | x | x | x | x | x | x
Cc1cccnc1NC(=O)Nc1ccc(F)cc1 | n | n | n | n | n | n | x | x | x | x | x
CCc1ccc(-n2nc3cc(C)c(N)cc3n2)cc1 | 68.7 | x | n | n | 65.6 | n | 72.8 | 75.6 | 96.7 | 68.7 | n
CCOC(=O)C1=CN(Cc2cccc(-c3ccc4c(c3)OCO4)c2)S(=O)(=O)N(C)C1C (stereo unspecified) | x | x | n | x | n | n | x | x | x | x | x
COc1cc(OC)cc(C(=O)Nc2cccc3cccnc23)c1 | n | x | n | n | n | n | x | x | x | x | x
O=C(c1ccc(Cl)cc1)N1CCN(CCc2ccccn2)CC1 | n | x | n | n | n | n | x | x | x | x | x
